HTT prom inh = Primary qHTS for Identification of Small Molecule Inhibitors of Huntingtin Promoter Activity; Potency, µM (highest dose often 57.5 µM), most hits filed as inhibitors; 48,000 compounds, 0.93% hits; HEK293 HTT promoter firefly luciferase reporter, 24 h; AID 1508623, 2021; note: nearly all actives have a fitted effect of over 50% in size
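Firefly luciferase signal from promoter-reporter HEK293 cells was scaled between vehicle (0%) and zero RLU (-100%). Compounds were tested at final concentrations of up to 57.5 uM over 24 h at 37 degrees C. PTC124 at 50 uM final served as control inhibitor.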
FH mod = Identification of activators of human fumarate hydratase by quantitative high-throughput screening | Fumarate hydratase, mitochondrial (Homo sapiens), P07954 | FH coupled MDH/diaphorase resazurin fluorescence, 15 min | Potency, µM (highest dose often 79.9 µM), hits mostly inhibitors | 54,000 compounds, 0.22% hits; note: the screen sought activators but most active calls are inhibition curves; nearly all actives have a fitted effect of over 45% in size
GALC G270D up = A Novel Cell-Based Assay to Identify Small Molecules for B -Galactocerebrosidase. P54803. 145M-Twi-hGALC-G270D cells (Twitcher mouse brain line with human GALC G270D), HMU-beta-Gal fluorescence, 48 h. Potency, µM (doses to about 57.5 µM), actives largely listed as activators. 45,000 compounds, 0.1% hits; note: nearly all actives have a fitted effect of over 65% in size
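Mutant human GALC (G270D), stably expressed in a Twitcher mouse brain cell line lacking endogenous GALC, is measured in live-treated cells via 6-hexadecanoylamino-4-methylumbelliferyl-β-galactoside hydrolysis (0.1 mM final, pH 5.2) with fluorescent detection.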
NTMT1 inhibitor = Primary qHTS for Inhibitors of N-terminal methyltransferase 1 (NTMT1): MTaseGlo Assay; NTMT1 MTase-Glo SAH luminescence, purified enzyme; N-terminal Xaa-Pro-Lys N-methyltransferase 1 (Homo sapiens), Q9BV86; Potency, µM (series often up to 114 µM), usual class: inhibitors; AID 1645870, 2021; 59,000 compounds, 2.5% hits; note: nearly all actives have a fitted effect of over 65% in size
Target sequence (Q9BV86 whole entry, looked up): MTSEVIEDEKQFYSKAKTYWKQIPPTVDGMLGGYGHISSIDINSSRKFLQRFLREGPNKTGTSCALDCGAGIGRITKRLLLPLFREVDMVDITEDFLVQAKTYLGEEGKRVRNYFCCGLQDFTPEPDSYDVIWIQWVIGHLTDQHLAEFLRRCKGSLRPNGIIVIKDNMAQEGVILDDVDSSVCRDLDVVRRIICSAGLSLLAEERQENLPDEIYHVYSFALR
DRV1 agonist = qHTS for Agonists of Human Resolvin D1 Receptor DRV1; Probable G-protein coupled receptor 32 (Homo sapiens), O75388; CHO-K1 GPR32 beta-arrestin PathHunter luminescence, 90 min; zero percent set by DMSO-only wells; activation, % at 76.9 µM; 48,000 compounds, 2.5% hits; AID 1346428, 2018;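 active = activation of at least 60% and not above a set upper limit, about 1 call in 100 departs from these limits; inconclusive = activation of 40% to 60%, or above that upper limit; inactive = activation under 40%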
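GPR32 activation in stably transfected CHO-K1 cells, detected as beta-arrestin recruitment by enzyme-fragment complementation. Compound exposure: 90 min, 37 °C.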
HTT-AS act = Primary qHTS for Identification of Small Molecule Activators of Huntingtin-Antisense Promoter Activity; HEK293 HTT-AS promoter firefly luciferase reporter, 24 h; response scale: percent change from vehicle, -100% = no light; Potency, µM (titrated, usually from 57.5 µM), most hits filed as activators; 48,000 compounds, 0.24% hits; note: nearly all actives have a fitted effect of over 55% in size
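Firefly luciferase readout (Dual-Glo, 10 min RT) after 24 h, 37 °C compound exposure (final up to 57.5 uM) of HEK293 reporter cells cultured 24 h beforehand; PTC124 at 50 uM final as control inhibitor; activity scaled vehicle 0%, zero RLU -100%.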
Large screens that a line does not name were inactive; ! = repeats disagree. In the library only some 4.7% were active in any assay of this set; here they are far more common. Unless noted, calls come from the whole dose curve; as a rule, active = well fitted curve in the direction sought with a large enough effect; inconclusive = small, poorly fitted or top-dose-only effect, or another doubt; inactive = no such curve, though single readings can be large; an effect the other way counts as inactive or inconclusive.

Cc1ccc(Nc2ncnc3c2cnn3-c2ccccc2)c(C)c1	NTMT1 inhibitor 11µM, HTT-AS act inconclusive
C#CC(C)(CC)NC(=O)Cn1nnc(-c2ccc(OCc3ccccc3C)cc2)n1 (stereo not given)	DRV1 agonist 62
CCNC(=O)Nc1ccc(Oc2ncnc(N)c2/C=N/OC)cc1Cl	none (no result: HTT prom inh, GALC G270D up, DRV1 agonist, HTT-AS act)
COc1ccc(CC(NC(C)=O)C(=O)O)cc1 (stereo not given)	NTMT1 inhibitor inconclusive (no result: HTT prom inh, GALC G270D up, DRV1 agonist, HTT-AS act)
O=C(Nc1ccc(Cl)c(Cl)c1)C1CC1	DRV1 agonist 83
Cc1ccccc1Nc1c(-c2c[nH]c3ccccc23)nc2cccc(C)n12	FH mod inconclusive, DRV1 agonist 63, HTT-AS act inconclusive
Cc1ccc(NS(=O)(=O)c2ccc3c(c2)C(C(C)C)C(=O)N3)cc1C (stereo not given)	NTMT1 inhibitor inconclusive, DRV1 agonist inconclusive
O=C(Nc1ccc2[nH]nc(-c3ccncc3)c2c1)[C@@H]1CCN(CC(=O)N2CCN(c3ccc(-c4ncccn4)cc3)CC2)C1	none (no result: HTT prom inh, GALC G270D up, DRV1 agonist, HTT-AS act)
COc1ccc(C(=O)OC2C3C=COC(OC4OC(CO)C(O)C(O)C4O)C3C3(CO)OC23)cc1OC (stereo not given)	none (no result: HTT prom inh, GALC G270D up, DRV1 agonist, HTT-AS act)
CC(=O)OC1C(=O)C2C3OCC4=C3[C@@](C)(CC[C@@H]4O)CC[C@]2(C)[C@H]1C(C)C (stereo not given in full)	none (no result: HTT prom inh, GALC G270D up, DRV1 agonist, HTT-AS act)
COc1cccc(C2c3c(ncn(-c4ccccc4C#N)c3=N)Oc3ccc4ccccc4c32)c1 (stereo not given)	NTMT1 inhibitor 79µM (no result: HTT prom inh, FH mod, GALC G270D up, DRV1 agonist, HTT-AS act)
Cc1ccc(CN2CCCn3nc(C(=O)NCc4ccc(OC(C)C)cc4)cc3C2=O)cc1	HTT prom inh 18µM
CCOc1ccc(S(=O)(=O)N(C(=O)c2ccncc2)c2ccc3oc(C)c(C(=O)OC)c3c2)cc1	HTT prom inh 2µM, FH mod inconclusive
CCCCCCCC/C=C\CCCCCCCC(=O)NCc1ccc(O)c(OC)c1	FH mod inconclusive, DRV1 agonist 75!
CC(=O)Nc1ccc(NC(=O)C(NS(=O)(=O)c2ccc(Br)s2)c2ccccc2)cc1 (stereo not given)	none
Cc1cc(C)c(NC(=O)CN(C)S(=O)(=O)c2ccc3c(c2)CCC(=O)N3)c(C)c1	NTMT1 inhibitor inconclusive
COCC(=O)NCCc1nc2ccccc2n1CCOc1ccc(C)cc1	none (no result: HTT prom inh, FH mod, GALC G270D up, DRV1 agonist, HTT-AS act)
COc1cccc(CCC(=O)NCCc2nc3ccccc3n2CCOc2ccc(C)cc2)c1	none (no result: HTT prom inh, FH mod, GALC G270D up, DRV1 agonist, HTT-AS act)
CN(C)c1ccc(CNC(=O)c2ccc3nc(Cc4ccccc4)oc3c2)cc1	HTT prom inh inconclusive, FH mod inconclusive
CN(C)c1ccc2cc(C(=O)N[C@@H](CCCN=C(N)CCl)C(=O)NCc3ccccc3)ccc2c1	NTMT1 inhibitor 5.6µM (no result: GALC G270D up, DRV1 agonist)
CN(C)CCCN1c2ccccc2Sc2ccc(Cl)cc21	HTT prom inh inconclusive, FH mod inconclusive, NTMT1 inhibitor inconclusive, DRV1 agonist 63!
CNCc1ccc(-c2[nH]c3cc(F)cc4c3c2CCNC4=O)cc1	NTMT1 inhibitor 6.3µM! (no result: GALC G270D up, DRV1 agonist)
Cc1cccc(N2CCN(S(=O)(=O)c3ccc4c(c3)C(C(C)C)C(=O)N4)CC2)c1C (stereo not given)	HTT prom inh 13µM, FH mod inconclusive, DRV1 agonist inconclusive

Bioassay records: PubChem BioAssay, National Center for Advancing Translational Sciences (NCATS)
